From PubChem BioAssay AID463195 (Sanford-Burnham Center for Chemical Genomics, 2010)
Hit rate of the full screen: of about 330,000 compounds, about 4,600 (1.4%) were called active.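 The calls were made as follows: active = inhibition of 40% or more at the single tested concentration; inactive = the rest.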 The list comes from a sample in which actives are over-represented; it also holds similar structures and randomly drawn compounds.

Assay: growth inhibitors of isogenic TIM10 control yeast, primary screen, counter-screen for tim10-1 yeast inhibitor project, luminescence, uHTS (AID 463195);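 also: wild-type TIM10 isogenic control strain grown at permissive 25 °C; 0% = DMSO yeast wells and 100% = minimal medium wells without yeast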
Conditions: S. cerevisiae TIM10 strain growth, BacTiter-Glo luminescence, 24 h; at 10 µM; active compounds read high

Row | Structure (SMILES) | inhibition
1 | CC(C)CN1CCN(Cc2ccccc2C(F)(F)F)CC1CCO (stereo not given) | -6.36% (inactive)
2 | O=c1c2ccccc2nc(-c2ccccc2)n1-c1ccccn1 | 9.32% (inactive)
3 | O=C1NC(=O)N(c2ccccc2)C(=O)/C1=C/c1ccc([N+](=O)[O-])s1 | 85.5% (active)
4 | Cc1c(C(=O)O)cccc1-n1c(C)cc(/C=C2\C(=O)NC(=O)N(c3ccc4c(c3)OCO4)C2=O)c1C | -7.16% (inactive)
5 | Cn1c(C(=O)N2CCC(C(=O)N3CCC4(CC3)OCCO4)CC2)cc2sccc21 | 1.3% (inactive)
6 | C=CC12CN(C)[C@@H]3C4CO[C@H](C[C@H]41)[C@]1(C(=O)Nc4ccccc41)[C@@H]32 (stereo not given in full) | -2.08% (inactive)
7 | CCN1c2nc3c(C)cccn3c(=O)c2CC2(C(=O)N(C)C(=O)N(C)C2=O)C1C (stereo not given) | 5.19% (inactive)
8 | COc1ccc(CCn2c(O)c(C=NC3CC3)c(=O)[nH]c2=O)cc1OC | 0.042% (inactive)
9 | COc1ccc(N2C(=O)/C(=C/c3ccco3)C(=O)NC2=S)cc1 | -0.32% (inactive)
10 | CCN(CC)CCOC(=O)c1cc2cc(COC)ccc2o1 | -10.2% (inactive)
11 | CC(=O)Cc1ccc(OC(C)C)cc1 | -13.5% (inactive)
12 | C/C(CCc1c[nH]c2ccccc12)=N\O | 6.37% (inactive)
13 | O=[N+]([O-])c1cnc2ccc3ccccc3c2c1 | -22.9% (inactive)
14 | CCCCCn1c(=O)c(C(=O)Nc2c(C)n(C)n(-c3ccccc3)c2=O)c(O)c2ccccc21 | 24.7% (inactive)
15 | Cc1cccc(NC(=O)N2CC3CC(C2)c2cccc(=O)n2C3)c1 (stereo not given) | -9.99% (inactive)
16 | Cc1cc2ccccn2c1C(C[N+](=O)[O-])c1c(F)cccc1Cl (stereo not given) | 52.7% (active)
17 | O=c1c2ccccc2nc(-c2ccc(Cl)cc2Cl)n1-c1ccncc1 | 18.8% (inactive)
18 | Cc1ccc(-c2nc3ccccc3c(=O)n2-c2ccc(Br)cn2)cc1 | 43.5% (active)
19 | C/C(=N/O)c1ccc2ccc3ccccc3c2c1 | 40.7% (active)
20 | CCc1cccc2c(C#N)cn(CC(=O)N3CCOCC3)c12 | 9.92% (inactive)
21 | CC[C@H]1CC2CN3CCc4c([nH]c5ccccc45)C(C(=O)OC)(C2)C13 (stereo not given in full) | -1.49% (inactive)
22 | CC(C(=O)Nc1ccc(Cl)cc1Cl)N1CC=C(c2ccccc2)CC1 (stereo not given) | 15.3% (inactive)
23 | COc1cccc(N2C(=O)NC(=O)/C(=C\c3ccc([N+](=O)[O-])s3)C2=O)c1 | 78.4% (active)
24 | O=c1c2ccccc2nc(-c2ccco2)n1-c1ccc(Br)cn1 | 5.95% (inactive)
25 | COC(=O)C1=C(c2ccccc2)C[C@@H]2CC[C@H]1N2C(=O)N1CCCCC1 | 28.7% (inactive)
